Compound activity (PubChem BioAssay)
HSF1 inhib = HSF1 inhibition; hit rate 0.77% among 300,000; NIH3T3-HGL HSE-luciferase, MG132-induced, luminescence 8 h; hits give low values; AID 2098; activity change, negative = inhibition, % at 7.5 µM (by protocol);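 active = more than half of replicate wells show activity change below -50%, luminescence cut by over half; inconclusive = some wells, but at most half, below -50%; inactive = no replicate well below -50%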;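 note: luciferase reports HSF-1 transcriptional activity via heat shock element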
NPR1 activator = GC-A (human) enzyme activation | HEK293 GC-A cells, cGMP TR-FRET, EC30 ANP; 0% at EC30 ANP, 100% saturating ANP | hit rate 0.14% among 370,000 | AID 1671463 | activation, % at 10 µM; in the data active = activation above about 40%
Target sequence (P16066 whole entry, looked up): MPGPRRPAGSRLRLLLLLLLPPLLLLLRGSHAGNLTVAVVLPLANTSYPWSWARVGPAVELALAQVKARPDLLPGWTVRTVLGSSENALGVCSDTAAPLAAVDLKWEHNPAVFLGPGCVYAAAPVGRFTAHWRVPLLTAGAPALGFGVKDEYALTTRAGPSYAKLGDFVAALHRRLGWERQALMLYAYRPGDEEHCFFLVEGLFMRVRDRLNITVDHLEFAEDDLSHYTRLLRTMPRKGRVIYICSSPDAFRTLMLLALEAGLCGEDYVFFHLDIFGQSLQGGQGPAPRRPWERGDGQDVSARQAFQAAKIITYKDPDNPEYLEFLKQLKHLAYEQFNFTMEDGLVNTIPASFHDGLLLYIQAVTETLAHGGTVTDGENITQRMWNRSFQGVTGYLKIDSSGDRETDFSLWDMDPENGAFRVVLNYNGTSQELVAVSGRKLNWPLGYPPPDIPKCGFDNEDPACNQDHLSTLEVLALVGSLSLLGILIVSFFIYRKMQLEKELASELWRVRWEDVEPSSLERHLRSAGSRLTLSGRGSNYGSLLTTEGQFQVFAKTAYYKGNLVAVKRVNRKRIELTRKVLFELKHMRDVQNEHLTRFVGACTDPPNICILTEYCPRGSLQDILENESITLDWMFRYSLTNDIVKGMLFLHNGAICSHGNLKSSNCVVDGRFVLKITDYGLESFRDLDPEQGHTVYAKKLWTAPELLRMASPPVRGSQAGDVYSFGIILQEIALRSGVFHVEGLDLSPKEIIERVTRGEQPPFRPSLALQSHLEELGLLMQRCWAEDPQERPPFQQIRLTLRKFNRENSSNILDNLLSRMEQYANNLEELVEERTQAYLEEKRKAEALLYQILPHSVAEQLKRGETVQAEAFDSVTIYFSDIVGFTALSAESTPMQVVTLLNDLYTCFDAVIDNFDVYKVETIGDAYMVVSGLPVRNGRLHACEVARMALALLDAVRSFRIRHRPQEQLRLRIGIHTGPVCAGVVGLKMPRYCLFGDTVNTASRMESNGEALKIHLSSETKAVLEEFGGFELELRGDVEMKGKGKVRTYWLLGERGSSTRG
aDG glyco act = alpha-DG glycosylation activation; activation, % at 10 µM; Pro5-aDG cells, alpha-DG glycosylation AlphaScreen (IIH6); 0% Pro5, 100% B10-LARGE cell signal; hit rate 0.22% among 360,000; AID 624168;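 active = activation of at least 8% versus controls, or a plate z-score of at least 8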;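 note: Pro5 are CHO cells carrying HIG-tagged alpha-DG that lacks glycosylation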
HSF1 activator = increases HSF-1 driven luciferase reporter signal | NIH3T3-HGL HSF-1 luciferase reporter, MG132, 8 h; 100% = twice DMSO control signal | activation, % at 9 µM | hit rate 1.7% among 300,000;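 active = mean replicate activation of at least 50% with a set share of replicates each reaching 50%; inconclusive = only one of those two conditions met; inactive = mean below 50% and too few replicates reaching it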
Dyrk1A ADPGlo = Dyrk1A (rat) kinase inhibition. Q63470. ADP-Glo luminescence, NFATc1 peptide. inhibition, % at 12.5 µM. hit rate 0.43% among 310,000. AID 504441; in the data active = inhibition above about 50%
GC-B act = GC-B (human) receptor activation | activation, % at 10 µM | HEK293-GC-B cells, CNP EC30, cGMP TR-FRET; 0% at EC30 CNP, 100% saturating CNP | P20594 | hit rate 0.11% among 370,000;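 active = activation at 10 µM reaching about 35% in either raw or pattern-adjusted values, limit read from the data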
Large screens that a line does not name were inactive. In the library only some 2.5% were active in any assay of this set; here they are far more common.

COc1ccc(Nc2c3c(c(C#N)c4nc5ccccc5n24)CCC3)cc1	NPR1 activator 41
O=C(CSc1cc(Cl)ccc1Cl)NCCCn1ccnc1	none
COC(=O)/C(=C\c1ccc(O)cc1)c1nc2ccccc2[nH]1	none
NC1=NC(=O)/C(=C/c2cccc(-c3ccc(S(N)(=O)=O)cc3)c2)S1	none
Cc1cccc(-n2nc([N+](=O)[O-])c(N3CCN(C(=O)c4ccco4)CC3)[n+]2[O-])c1	none
CCOC(=O)c1snc(-c2ccc(F)cc2)c1N	HSF1 activator 58.7
Cc1ccc(-c2csc(C(C#N)=C3CCCC3)n2)cc1	none (no result: HSF1 inhib, HSF1 activator)
O=C(COC(=O)Cn1cnc2ccccc2c1=O)Nc1ccccc1OC(F)F	none (no result: HSF1 inhib, HSF1 activator)
Cn1cc(Cl)c(C(=O)Nc2nc3ccc(Cl)cc3s2)n1	HSF1 activator 57.4
CCOC(=O)c1c(C)[nH]c(C)c1C(=O)COc1ncnc2cc([N+](=O)[O-])ccc12	HSF1 activator 66 (no result: Dyrk1A ADPGlo)
COc1ccc(-c2cc(-c3ccc(Cl)cc3)n[nH]2)c(O)c1	HSF1 activator 94
COc1ccc(C2=NN3C(C2)c2ccccc2OC32C(=O)N(C)c3ccccc32)cc1 (stereo unspecified)	HSF1 activator 92
Oc1ccc2ccccc2c1CN1CCN(c2ccccc2F)CC1	HSF1 activator 84
C=CCn1c(COc2ccc(CC)cc2)nnc1SC/C(O)=C(\C#N)c1nc2ccccc2[nH]1	HSF1 activator 80 (no result: Dyrk1A ADPGlo)
CN(C)CCn1c(N)nc2ccccc21	none
CS(=O)(=O)Nc1cccc(C2=NN(S(=O)(=O)c3ccc(F)cc3)C(c3cccs3)C2)c1 (stereo unspecified)	none
Cc1ccccc1/C(N)=N/OC(=O)c1ccc(F)cc1	HSF1 activator 58
O=C(NNC(=O)c1cccc2ccccc12)c1ccc(F)cc1	none (no result: HSF1 inhib, HSF1 activator, Dyrk1A ADPGlo)
COC(C[C@H]1O[C@H]1C(=O)[C@@H](C)OCc1ccccc1)OC	none
O=C(CSc1nnc(CNC(=O)c2ccccc2)o1)NCc1ccc(F)cc1	none
COc1ccc(Nc2ccc3c(c2)=NC2(CCCCC2)[N+]=3[O-])cc1	HSF1 activator 79.2 (no result: NPR1 activator, GC-B act)
O=C(CC(Nc1ccc(Cl)cc1Cl)C(=O)O)c1ccccc1 (stereo unspecified)	HSF1 inhib -89.4
Cc1ccc(S(=O)(=O)N(CC(=O)Nc2ccccc2-c2ccccc2)c2ccc(C)cc2C)cc1	none
Nc1ccc2nn(-c3ccccc3)nc2c1	aDG glyco act 5.9 (no result: HSF1 inhib, HSF1 activator)
Cc1cccc(OCC(=O)Nc2cc(C)c(C)cc2O)c1	none (no result: Dyrk1A ADPGlo)
Cc1ccc(N2CC(c3nc4ccccc4[nH]3)CC2=O)c(C)c1 (stereo unspecified)	none
OCCNc1ncnc2c1ncn2[C@H]1CN(Cc2ccncc2)C[C@@H](CO)O1	none (no result: HSF1 inhib, HSF1 activator, Dyrk1A ADPGlo)
Cc1cnc(NC(=O)c2cccs2)s1	HSF1 activator 82.9
Cc1ccccc1Nc1nc(N2CCOCC2)nc(N2CCOCC2)n1	none
CCCn1c(NC(=O)c2cccc(S(=O)(=O)N3CCCC3)c2)nc2ccccc21	HSF1 inhib -54.4
Cc1ccc(NC(=O)c2ccc([N+](=O)[O-])cc2Cl)nc1	HSF1 activator 52
Cc1nc(Oc2ccccc2)c2ccsc2n1	none (no result: Dyrk1A ADPGlo)
O=[N+]([O-])c1ccccc1N/N=C\c1ccccc1Cl	none
Cc1ccc(C)c(S(=O)(=O)N(C)Cc2cccs2)c1	none (no result: HSF1 inhib, HSF1 activator)
Cc1ccc(CNC(=O)c2ccc3nc4[nH]c5ccccc5c4nc3c2)cc1	HSF1 inhib -76 (no result: aDG glyco act, Dyrk1A ADPGlo)
Cc1nc([N+](=O)[O-])cn1CCCCN1C(=O)c2ccccc2C1=O	none
O=C(COc1ccccc1)Nc1nc(-c2cccnc2)cs1	none (no result: HSF1 inhib, HSF1 activator)
O=C1C2CCCN2c2ccc(S(=O)(=O)N3CCOCC3)cc2N1Cc1cccc(C(F)(F)F)c1 (stereo unspecified)	HSF1 inhib -85 (no result: NPR1 activator, aDG glyco act, Dyrk1A ADPGlo, GC-B act)
COc1ccc2c(Cl)c(C(=O)NN)sc2c1	none
NC(=S)N/N=C1\CC(c2ccc3c(c2)OCCO3)Oc2ccc(F)cc21 (stereo unspecified)	GC-B act 42
CC1=NN(C(=S)Nc2ccccc2)C(C)(C)C1	none
CC(=O)COc1cc2c(-c3cc4ccccc4o3)cc(=O)oc2cc1C	none
O=c1c(-c2ccc3c(c2)OCCO3)coc2cc(O)cc(O)c12	HSF1 activator 71
COCc1cc(C)nc(SCC(=O)NCc2ccco2)c1C#N	none
COc1ccc(-c2cnc(N)nc2-c2ccc(OCc3ccccc3)cc2O)cc1	none
CCNc1nc(NCC)n2c(SCC(=O)c3ccc(C(C)C)cc3)nnc2n1	HSF1 activator 51
COc1cccc(-c2nnn(CC(=O)O)n2)c1	none (no result: Dyrk1A ADPGlo)
CC1=C(C(=O)OCc2ccccc2)C(/C=C/c2ccccc2)NC(=S)N1 (stereo unspecified)	none
O=C(/C(=N/N=C/c1ccc(O)c(O)c1)c1ccccc1)c1ccccc1	HSF1 activator 90.0
Cc1ccc(/C=C/C(=O)OCC(=O)NCCN2C(=O)CSC2=O)o1	HSF1 inhib -73
CCOc1ccc(C2C(C(=O)c3ccc(C)o3)=C(O)C(=O)N2CCCN(CC)CC)cc1 (stereo unspecified)	none
COc1cccc(Sc2ccccc2/C=N/NC(N)=O)c1	HSF1 activator 57
C(=C\c1ccccn1)/c1ccncc1	none
COc1ccc(N=Cc2ccc[nH]2)cc1	HSF1 inhib -62.5
Cc1[nH]nc2c1C(c1cc(Br)cs1)C(C#N)=C(N)O2 (stereo unspecified)	HSF1 activator 70
COc1cc(/C=N\Nc2nc3ccccc3o2)cc(OC)c1OC	none
CCN(CC)c1ccc2nc3c4ccccc4c(=O)cc-3oc2c1	HSF1 inhib -62.8 (no result: aDG glyco act, Dyrk1A ADPGlo)
COc1ccc(N2CCN(CC(O)COCCOc3ccc(Br)cc3)CC2)cc1 (stereo unspecified)	HSF1 inhib -66
CCN1C(=O)c2cccc3c(S(=O)(=O)Nc4ncccc4C)ccc1c23	HSF1 activator 89
C/C(CC(=O)Nc1cc(C)ccn1)=N\NC(=O)COc1cccc(C)c1	none (no result: NPR1 activator, aDG glyco act, Dyrk1A ADPGlo, GC-B act)
COc1ccc(CN(CCN(C)C)c2ccccn2)cc1	none
COC(=O)c1cc(/C=C/c2ccccc2)on1	NPR1 activator 59 (no result: Dyrk1A ADPGlo)
O=c1c(OC2OC(CO)C(O)C(O)C2OC2OC(CO)C(O)C(O)C2O)c(-c2ccc(O)cc2)oc2cc(O)cc(O)c12 (stereo unspecified)	none (no result: HSF1 inhib, HSF1 activator)
Cc1ccc(-c2cc3ccccc3nc2N)cc1	none
